Active and inactive are the calls of the source.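 The calls were made as follows, unless noted: active = inhibition at or above 50% at 10 µM; inactive = inhibition below 50%.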
Experiments:
[1] = inhibitors of TNFa-induced NFkB p65 translocation, primary screen, imaging, HUVEC, MLSMR starter and 10KST1 sets (AID 438;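 active = inhibition above 20% together with a positive visual image hit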;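 also: compound added about 3h40 before a 20 min TNFalpha stimulation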;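 as to inhibition: signal is the nuclear over cytoplasmic p65 intensity ratio per well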); conditions: HUVEC TNFa-induced p65 nuclear translocation; cell count: measured here: nuclei count (cytotoxicity indicator), at 2.08 µM; inhibition: at 2 µM, stronger effect = higher value, 0% TNFa-plus-vehicle, 100% no-TNFa wells
[2] = reduction of polyQ htt aggregates in cells – imaging, exon1htt(103Q)mCFP cells, high-content imaging, primary screen (AID 483;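 active = visual image review flags a hit and inhibition of aggregation exceeds 20%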;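 also: compound exposure lasted 3 days before fixation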;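 as to nuclei count: percent of the per-plate median nuclei count of sample wells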); conditions: exon1htt(103Q)mCFP cell line, aggregate imaging, at 2 µM; inhibition of aggregation: stronger effect = higher value; nuclei count: measured here: cell count, toxicity
[3] = endothelial E-selectin expression blockers – imaging, HUVEC, immunofluorescence, MLSMR starter and 10KST1 sets, primary screen (AID 487;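 active = visually confirmed hit in the image check and inhibition above 20%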;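 as to inhibition: signal is fraction of cell area covered by stained E-selectin grains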;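 as to nuclei count: 100% = median nuclei count of all wells on the same plate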); conditions: HUVEC TNFalpha-induced E-selectin immunofluorescence imaging, at 2 µM; inhibition: stronger effect = higher value; nuclei count: measured here: cell number, toxicity
[4] = biological target: Voltage-gated potassium channel subunit beta-2 (Rattus norvegicus) (UniProt P62483); test: inhibitors of rat Kvbeta2 reductase activity – biochemical, NADPH fluorescence, primary screen (AID 622;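 active = fluorescence slope higher than the sample average by over 3 SD, cut at about -0.22 in these data, passing the limit was not always enough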;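 also: slope of raw intensity against log time taken from 70 to 1610 s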); conditions: recombinant KvBeta, 4-cyanobenzaldehyde reduction, at 10 µM, stronger effect = higher value
[5] = biological target: Voltage-gated potassium channel subunit beta-2 (Rattus norvegicus) (UniProt P62483); test: enhancers of rat Kvbeta2 NADPH turnover – biochemical, NADPH fluorescence, primary screen (AID 623;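 active = NADPH fluorescence slope more negative than the mean of all samples by about 3 SD, 99.7% confidence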;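 also: fluorescence intensity change per second fitted from 20 to 320 s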); conditions: Recombinant KvBeta, NADPH fluorescence decrease slope, 10 min; at 10 µM; stronger effect = lower value
[6] = biological target: Alpha-2C adrenergic receptor (Homo sapiens) (UniProt P18825); test: compounds altering alpha2C-coupled GIRK flux – cell-based, HEK293 alpha2C/GIRK1/2, thallium flux, primary screen (AID 624;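 active = fluorescence slope after compound addition differing from the mean of all screened samples at 99.7% confidence, in either direction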;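 also: slope of fluorescence ratio to pre-addition baseline per second over 15 to 24 s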); conditions: thallium flux BTC fluorescence, at 10 µM, actives lie on both sides
[7] = blockers of RIG-like receptor reporter activation – cell-based, Sendai virus stimulus, luciferase, 10K MLSCN set, TLR/RLR signaling modifier project, primary screen (AID 602276); conditions: HEK293 RL24 IRF3 luciferase reporter, at 10 µM, stronger effect = higher value;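 also: firefly luciferase from ISG56 promoter only with Renilla not read in this screen; 0% = Sendai virus plus DMSO and 100% = medium plus DMSO without virus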
[8] = TLR3 IRF3 reporter activation blockers – cell-based, poly I:C stimulus, luciferase, 10K MLSCN set, primary screen (AID 602277;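 active = inhibition of the reporter signal at or above 50%; inactive = inhibition below 50%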); conditions: HEK293-TLR3 RL24 IRF3 luciferase reporter, at 10 µM, stronger effect = higher value

Chain of Alpha-2C adrenergic receptor (Homo sapiens) (P18825 whole entry, looked up): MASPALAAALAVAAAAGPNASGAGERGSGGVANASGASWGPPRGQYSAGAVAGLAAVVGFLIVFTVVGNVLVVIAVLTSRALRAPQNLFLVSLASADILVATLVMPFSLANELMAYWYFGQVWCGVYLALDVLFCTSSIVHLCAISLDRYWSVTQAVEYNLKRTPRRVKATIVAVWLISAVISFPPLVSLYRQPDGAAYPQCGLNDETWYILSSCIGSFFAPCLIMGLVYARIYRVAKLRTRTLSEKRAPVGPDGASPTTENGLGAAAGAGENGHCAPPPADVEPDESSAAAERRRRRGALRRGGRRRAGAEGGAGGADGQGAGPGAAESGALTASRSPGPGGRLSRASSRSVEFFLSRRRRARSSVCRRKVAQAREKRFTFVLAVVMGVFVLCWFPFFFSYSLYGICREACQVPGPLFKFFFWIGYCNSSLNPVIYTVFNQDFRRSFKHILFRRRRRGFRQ
Chain of Voltage-gated potassium channel subunit beta-2 (Rattus norvegicus) (P62483 whole entry, looked up): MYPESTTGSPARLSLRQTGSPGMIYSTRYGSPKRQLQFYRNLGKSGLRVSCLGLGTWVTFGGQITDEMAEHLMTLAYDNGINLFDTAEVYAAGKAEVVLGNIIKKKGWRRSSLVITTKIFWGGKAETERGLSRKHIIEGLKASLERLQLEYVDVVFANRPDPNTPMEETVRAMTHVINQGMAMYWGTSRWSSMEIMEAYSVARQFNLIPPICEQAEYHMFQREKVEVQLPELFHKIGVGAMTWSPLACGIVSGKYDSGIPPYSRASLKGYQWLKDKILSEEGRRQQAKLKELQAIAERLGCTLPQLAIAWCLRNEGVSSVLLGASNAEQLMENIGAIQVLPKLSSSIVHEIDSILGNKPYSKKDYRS

| Structure (SMILES) | cell count [1] | inhibition [1] | inhibition of aggregation [2] | nuclei count [2] [%] | inhibition [3] | nuclei count [3] [%] | fluorescence slope [4] | NADPH fluorescence slope [5] | slope [6] | inhibition [7] | inhibition [8] |
| --- | --- | --- | --- | --- | --- | --- | --- | --- | --- | --- | --- |
| CC(NC(=O)c1noc2c1CCCCC2)c1ccccc1 (stereo not drawn) | 936 | 6.9% (inactive) | -5% (inactive) | 154 | -24.9% (inactive) | 126 | -0.618 (inactive) | -3.4e-05 (inactive) | 0.00631 (inactive) | -24.9% (inactive) | -53.9% (inactive) |
| Cc1nc2cc(Cl)ccc2n1CCO | 404 | 6.1% (inactive) | -6.3% (inactive) | 104 | 15.4% (inactive) | 115 | -0.565 (inactive) | -1.6e-05 (inactive) | 0.00492 (inactive) | 17% (inactive) | 21.6% (inactive) |
| Cc1ccc(S(=O)(=O)N(CC(=O)NCc2ccco2)Cc2ccccc2F)cc1 | 308 | 2.4% (inactive) | 14% (inactive) | 92.3 | -3.2% (inactive) | 103 | -0.524 (inactive) | 1.7e-06 (inactive) | 0.00527 (inactive) | 8.9% (inactive) | 11.9% (inactive) |
| COc1ccc(CNc2nc3nc(C)c(Cl)c(C)n3n2)cc1OC | 684 | -23.3% (inactive) | -2.8% (inactive) | 110 | -4.1% (inactive) | 105 | -0.331 (inactive) | -6e-05 (inactive) | 0.00515 (inactive) | 3.08% (inactive) | -10.6% (inactive) |
| CCN(CC)S(=O)(=O)c1ccc(NC(=O)Cn2cnc3ccccc3c2=O)cc1 | 321 | -1.8% (inactive) | 15.7% (inactive) | 96 | -112% (inactive) | 108 | -0.483 (inactive) | -0.000135 (inactive) | 0.0039 (inactive) | 12.3% (inactive) | 16% (inactive) |
| COc1cc2c(cc1OC)-c1cc(Nc3ccc4c(c3)OCCO4)nc(=O)n1CC2 | 649 | -6.9% (inactive) | 0.9% (inactive) | 104 | 5.7% (inactive) | 128 | -0.41 (inactive) | -5.2e-06 (inactive) | 0.00445 (inactive) | 41.3% (inactive) | 44.1% (inactive) |
| C=CCn1c(SCn2nnc3ccccc3c2=O)nnc1-c1ccc(Br)cc1 | 447 | -8.7% (inactive) | 6% (inactive) | 67.5 | -30.7% (inactive) | 110 | -0.328 (inactive) | -5.6e-05 (inactive) | 0.00508 (inactive) | -1.43% (inactive) | -21.1% (inactive) |
| Cc1c(C(=O)OCC(C)(C)CN(C)C)oc2ccccc12 | 428 | -3.3% (inactive) | -15.2% (inactive) | 107 | -39.5% (inactive) | 118 | -0.328 (inactive) | 2.8e-05 (inactive) | 0.00529 (inactive) | -31.4% (inactive) | -27.6% (inactive) |
| O=C(c1ccccc1Oc1nnnn1-c1ccccc1)N1CCOCC1 | 315 | -0.9% (inactive) | -13.9% (inactive) | 107 | -73.9% (inactive) | 113 | -0.269 (inactive) | 2e-05 (inactive) | 0.00699 (inactive) | 9.07% (inactive) | 21.2% (inactive) |
| COC(=O)CSC1=C(C#N)C(c2ccc(F)cc2)CC(=O)N1 (stereo not drawn) | 591 | 2.5% (inactive) | -6.5% (inactive) | 91.8 | 0.6% (inactive) | 91 | -0.542 (inactive) | -3.8e-05 (inactive) | 0.00754 (inactive) | 10.2% (inactive) | 19.4% (inactive) |
| Cc1ccc(-c2noc(CN3C(C)CCCC3C)n2)cc1 (stereo not drawn) | 483 | 2.1% (inactive) | -5.2% (inactive) | 75.4 | -26.4% (inactive) | 101 | -0.531 (inactive) | -1.6e-05 (inactive) | 0.00754 (inactive) | 2.73% (inactive) | 0.396% (inactive) |
| Cc1cc(=O)oc2c1c(C)nn2-c1ccc(C(=O)OC(C)C)cc1 | 741 | -2.9% (inactive) | -39.6% (inactive) | 106 | -67.2% (inactive) | 106 | -0.529 (inactive) | -1.2e-05 (inactive) | 0.00612 (inactive) | 8% (inactive) | 26.1% (inactive) |
| CCCCn1nnc(NC(=O)c2cc3ccccc3o2)n1 | 615 | 2.2% (inactive) | 3.5% (inactive) | 106 | -13.4% (inactive) | 90.8 | -0.468 (inactive) | 1.2e-05 (inactive) | 0.00257 (inactive) | -19% (inactive) | -27.4% (inactive) |
| O=C(O)COc1ccc(S(=O)(=O)NCCc2ccccc2)cc1 | 596 | -0.8% (inactive) | 20.5% (inactive) | 81.4 | -54.3% (inactive) | 119 | -0.543 (inactive) | -6.9e-05 (inactive) | 0.00764 (inactive) | 13% (inactive) | 24.1% (inactive) |
| CC1CCc2nn(CC(=O)NCCN3CCCCC3C)cc2C1 (stereo not drawn) | 621 | 12% (inactive) | -27.1% (inactive) | 106 | -11.5% (inactive) | 108 | -0.62 (inactive) | 6.4e-06 (inactive) | 0.00605 (inactive) | 7.09% (inactive) | 33.8% (inactive) |
| CC(=O)Nc1ccc(S(=O)(=O)Nc2nc3ccccc3nc2N2CCCC2)cc1 | 369 | 3.2% (inactive) | 10.6% (inactive) | 106 | -42.3% (inactive) | 128 | -0.593 (inactive) | 2.1e-06 (inactive) | 0.00326 (inactive) | 20.8% (inactive) | 21.3% (inactive) |
| CC1(C)NC(=O)N(CN2C(=O)NC(C)(C)C2=O)C1=O | 579 | -7.9% (inactive) | -22.5% (inactive) | 114 | 28.8% (inactive) | 110 | -0.415 (inactive) | -3.4e-05 (inactive) | 0.00531 (inactive) | 7.1% (inactive) | 9.34% (inactive) |
| COc1ccc(S(=O)(=O)N2CCCC(C(=O)NCc3ccccn3)C2)cc1 (stereo not drawn) | 291 | -2.2% (inactive) | 8.2% (inactive) | 72.3 | 1.9% (inactive) | 76.8 | -0.477 (inactive) | -2.4e-05 (inactive) | 0.00625 (inactive) | 12.7% (inactive) | 35.6% (inactive) |
| O=C(CCCc1cccs1)Nc1nc2c(s1)CCCC2 | 613 | 9.3% (inactive) | -20.4% (inactive) | 102 | -164% (inactive) | 150 | -0.461 (inactive) | -2.9e-05 (inactive) | 0.00629 (inactive) | -29.3% (inactive) | -48.8% (inactive) |
| COc1ccc(C)cc1NC(=O)COCC(=O)O | 710 | -28.6% (inactive) | 4.1% (inactive) | 100 | -22.9% (inactive) | 102 | -0.605 (inactive) | -1.6e-05 (inactive) | 0.00568 (inactive) | -0.927% (inactive) | 9.35% (inactive) |
| CC(C)c1ncc(C(O)c2cccc3ccccc23)n1C (stereo not drawn) | 640 | -10.5% (inactive) | 11.4% (inactive) | 75.8 | -10.8% (inactive) | 123 | -0.494 (inactive) | -6.2e-05 (inactive) | 0.00406 (inactive) | -12.7% (inactive) | -7.56% (inactive) |
| Cn1c(=O)c2ncn(CC(=O)NCCOc3ccc(C(C)(C)C)cc3)c2n(C)c1=O | 762 | 2.2% (inactive) | -9.8% (inactive) | 103 | -15.3% (inactive) | 106 | -0.582 (inactive) | -3.7e-05 (inactive) | 0.00671 (inactive) | -12.6% (inactive) | -14.5% (inactive) |
| Cn1c(SCC(=O)Nc2ccc3c(c2)OCO3)nnc1-c1cnccn1 | 656 | 6.5% (inactive) | 3.7% (inactive) | 94.2 | 46.9% (inactive) | 91.7 | -0.366 (inactive) | -5.5e-05 (inactive) | 0.00395 (inactive) | 12.5% (inactive) | 24.2% (inactive) |
| CN(C)S(=O)(=O)c1ccc(/C(O)=C2/C(=O)C(=O)N(CCN3CCCCC3)C2c2cccnc2)cc1 (stereo not drawn) | 391 | 5.5% (inactive) | 5.7% (inactive) | 88.2 | -68.5% (inactive) | 113 | -0.396 (inactive) | 2e-05 (inactive) | 0.00576 (inactive) | -17.9% (inactive) | -24% (inactive) |
| Cc1ccc(S(=O)(=O)N2CCN(S(=O)(=O)N(C)C)CC2)cc1 | 362 | 4.3% (inactive) | -29.3% (inactive) | 101 | 8.9% (inactive) | 111 | -0.518 (inactive) | -1.8e-06 (inactive) | 0.00563 (inactive) | 12.1% (inactive) | 15.4% (inactive) |
| CCCCOC(=O)c1[nH]c2c(c1C)C(=O)CC(c1cc(OC)c(OC)c(OC)c1)C2 (stereo not drawn) | 546 | -1.7% (inactive) | 18.4% (inactive) | 79.6 | -7.4% (inactive) | 104 | -0.57 (inactive) | -2.8e-05 (inactive) | 0.00591 (inactive) | 7.86% (inactive) | -20.9% (inactive) |
| OCc1cn(-c2ccccc2)nc1-c1ccc2c(c1)OCCO2 | 438 | 4.2% (inactive) | -10.7% (inactive) | 99.4 | -84% (inactive) | 112 | -0.532 (inactive) | -4.4e-05 (inactive) | 0.00702 (inactive) | -51.8% (inactive) | -135% (inactive) |
| Cc1cc(C)cc(-n2nnc(C(=O)NCc3ccc4c(c3)OCO4)c2N)c1 | 571 | 7.5% (inactive) | -33.1% (inactive) | 108 | -17.7% (inactive) | 108 | -0.572 (inactive) | 2.9e-05 (inactive) | 0.00545 (inactive) | 7.67% (inactive) | 22.1% (inactive) |
